# Assay outcomes (PubChem BioAssay)
# aSyn 5UTR act – Activators working through SNCA 5'UTR binding (MLPCN) | actives 7.1% (n = 300,000) | alpha-synuclein 5'UTR reporter, activators screen | activity score, % (tested at 7.5 µM), hits read low | AID 1814; in the data active means activity score below about -60%
# The depositor's hits bear a star. Not all results are given here.
SMILES,aSyn 5UTR act
CSc1ccc(C2N=C(c3ccccc3)NO2)cc1 (configuration not stated),-128*
Cc1c(C(=O)Nc2ccccc2F)sc2nc3n(c(=O)c12)CCC3,-111*
CCCOC(=O)c1ccc(NC(=O)C2C3CCC(C3)C2C(=O)O)cc1 (configuration not stated),-85*
COc1ccccc1N1C(=O)S/C(=C\c2cc(C)n(C)c2C)C1=O,-128*
CCCN1C=CC(=C/C=C(\C#N)C(=O)OCC)C=C1,-157*
CC(C)c1ccc2[nH]c(O)c(N=NC(=O)c3cccc(S(=O)(=O)Nc4ccc(Cl)cc4)c3)c2c1,79
N#Cc1cc(C#N)c(N2CCN(c3ccccn3)CC2)nc1N,-204*
Cc1ccc(COc2ccc(C)nc2[N+](=O)[O-])cc1,-118*
O=C(c1ccccc1)c1ccc2cc(O)ccc2c1,-231*
O=c1c2ccccc2[nH]c(=S)n1CCc1ccccc1,-123*
COc1cc(C=O)ccc1OCC(=O)Nc1ccc2c(c1)OCO2,-90*
CC(C)(C)C(=O)Nc1ccc(N=Nc2ccccc2)cc1,79
O=c1oc2ccccc2cc1-c1nc2c(s1)CCCC2,44
CCc1ccccc1NC(=O)c1cc(-c2cccs2)on1,-125*
CCn1c(O)c(C=Nc2ccccc2)sc1=O,-101*
CC(=O)n1nc(-c2ccco2)nc1SCc1ccccc1,-89*
Oc1ccc(N=Nc2n[nH]c(-c3ccc(Cl)cc3)n2)cc1,-109*
C=CCn1c(O)c(N=NC(=S)Nc2ccccc2F)c2cc(S(=O)(=O)N3CCOCC3)ccc21,78
c1cc2c(cc1Nc1nc(-c3ccc4c(c3)OCO4)cs1)OCCO2,-89*
Cc1ccc(/C=C/C(=O)NCc2cccs2)cc1,-68*
N#CCC(=O)Nc1ccc(C(=O)OCC(=O)c2ccc3c(c2)OCO3)cc1,-89*
Cc1sc(NC(=O)CCCC(=O)O)c(C(N)=O)c1-c1ccccc1,52
O=C(COc1ncnc2cc(Cl)ccc12)c1ccccc1,-62*
CC(CS(=O)(=O)c1ccccc1[N+](=O)[O-])N1CCOCC1 (configuration not stated),-70*
N#Cc1c(N)nc2c(c1N)CC(=O)N2c1ccc(Cl)cc1,-132*
SMILES,aSyn 5UTR act
COc1cccc(C(=O)NCCC2=CCCCC2)c1OC,-117*
O=C(Nc1csc([N+](=O)[O-])c1)Nc1ccccc1Cl,-89*
Cc1ccc(C)c(OCC(=O)O/N=C(\N)c2ccccn2)c1,-131*
O=[N+]([O-])c1ccc(O)c(/C=N/n2cnc3ccccc32)c1,-67*
O=c1oc2ccccc2cc1-c1nnc(-c2cccc(Br)c2)o1,-98*
O=C(Cc1ccc(S(=O)(=O)N2CCOCC2)s1)Nc1ccc(N2CCOCC2)cc1,-99*
COCCCNC(=S)Nc1ccc(C)cc1[N+](=O)[O-],-75*
Cn1cccc1C(=O)C(=O)Nc1ccccc1C(F)(F)F,-130*
Cc1c(C(=O)O)cccc1-c1ccc(/C=N/n2cnnc2)o1,-79*
O=C(CC1NCCNC1=O)Nc1ccc(Cl)c(Cl)c1 (configuration not stated),-92*
COc1cccc(CNC(C)C(=O)Nc2ccc3c(c2)OCCO3)c1 (configuration not stated),-89*
CCCS(=O)(=O)c1nc(S(=O)(=O)c2ccc(Cl)cc2)c(N2CCC(O)CC2)s1,-95*
C/C(=N\NC(=O)c1nnn(-c2nonc2N)c1C)c1ccc(OCc2ccccc2)cc1,-67*
O=C(Nc1ccccc1N1CCCC1)c1ccc([N+](=O)[O-])o1,-112*
COc1ccc2oc(=O)c(C(=O)Nc3cccc(C(C)=O)c3)cc2c1,-82*
N/C(=N\OC(=O)Cc1ccc(-c2ccccc2)cc1)c1ccccn1,-66*
CCN(CC)c1ccc(/C=N/NC(=O)C2CC2)cc1,-62*
N=c1oc2cc(O)ccc2cc1C(=O)Nc1ccc(Cl)cc1,-126*
COc1ccc(NC(=S)N2CCC(c3ccccc3)C2)cc1 (configuration not stated),-169*
CC(=O)n1nc(-c2ccccc2)cc1-c1ccccc1,-133*
COc1cc(/C=C2\SC(=S)N(Nc3ccccc3)C2=O)ccc1O,-145*
CN(C)c1ccc(C(=O)c2ccccc2C(=O)O)cc1[N+](=O)[O-],-77*
COc1ccc(-c2cc3ccccc3oc2=O)cc1NC(=O)c1ccc(Br)o1,-94*
CC(C)(C)c1ccc(C(=O)Nc2cccc(-n3cnnn3)c2)cc1,-85*
O=C(CSCc1ccco1)c1cccs1,-174*
SMILES,aSyn 5UTR act
COc1ccccc1/C=C/C(=O)NCCc1ccccn1,-92*
CCOC(=O)N1CCN(S(=O)(=O)c2ccc(C(=O)NNc3nc4cc(C)cc(C)c4s3)cc2)CC1,66
COc1ccccc1N1CCN(/N=C/c2cccc(OC)c2O)CC1,-67*
Cc1ccc(C(=O)Nc2ccc3ncccc3c2)cc1,84
c1ccc(-c2cnc(CSc3nnc4ccccn34)o2)cc1,-94*
Cc1nc2c(oc3ccccc32)c(=O)o1,-84*
CCOC(=O)c1ccc(NC(=O)C2CCCN(c3cnccn3)C2)cc1 (configuration not stated),-88*
O=C(Nc1nc(-c2cccs2)cs1)c1ccc(Cl)cc1,-88*
Cc1c(C(=O)OC2CCC(C)CC2)[nH]c2c1C(=O)CCC2 (configuration not stated),-79*
O=C(N=C1c2ccccc2CN1c1ccc(F)cc1)c1ccc(Cl)nc1,-94*
Cc1cc(C)nc(Nc2n[nH]c(-c3ccccc3Br)n2)n1,-115*
Cc1ccccc1COc1ccc(/C=N/NC(=O)c2nnn(-c3nonc3N)c2CN2CCC(C)CC2)cc1,-78*
Cc1ccc(NC(=O)c2cc3nc(C)cc(C)n3n2)cc1,-82*
COC(=O)c1ccc(-c2ccc(/C=N/NC(=O)Cc3nnc(N)s3)o2)cc1,-67*
COc1ccc(C(=O)CSc2nccn2C)c(OC)c1,-80*
Cc1cc(C)n2nc(Nc3ccccc3)cc2n1,-165*
O=c1[nH]c(N/N=C/c2ccccc2)nc2ccccc12,-212*
COC(=O)c1sc(NC(=O)c2oc3ccccc3c2C)nc1C,-142*
O=C(/C=C/c1ccco1)NC(=S)Nc1ccccn1,-127*
CCOc1ccc(NC(=O)N2CCc3ccccc3C2)cc1,-92*
COc1ccc(NC(=O)CSc2ccccc2)c(OC)c1,-100*
O=C(COC(=O)Cn1cnc2ccccc21)Nc1cc2c(cc1Cl)C(=O)c1ccccc1C2=O,-162*
CCOC(=O)c1c(-c2ccccc2)nc2ccc(C)cn12,-166*
Cc1csc(NC(=O)c2cccnc2Cl)n1,-76*
CN(C)S(=O)(=O)c1ccc2nc(NC(=O)c3cccnc3)sc2c1,-68*
SMILES,aSyn 5UTR act
CC1CCCC(C)N1C(=O)CSc1nc2ccccc2s1 (configuration not stated),-99*
Cc1cc(NC(=O)c2cccs2)ncc1NC(=O)C(C)C,-145*
Fc1cccc(/C=N/Nc2ccc(Cl)nn2)c1,-116*
O=C(COc1ccccc1O)Nc1ccccc1Cl,-99*
Cc1ccc(C(=O)Nc2ccccc2Sc2ccccc2)cc1,-62*
COc1ccc(-c2ccc(C3C(C#N)=C(N)Oc4n[nH]c(C)c43)o2)cc1 (configuration not stated),-65*
O=C(O)C(C(=O)/C=C/c1ccco1)=C1SCCS1,-69*
O=C(Nc1scc(-c2ccc(F)cc2)c1C(=O)O)c1ccco1,-77*
COc1ccc(OCC(=O)Nc2ccccc2Cl)cc1,-111*
Cc1cccc(CC(=O)NCC2CCCCC2)c1,-71*
CCOc1ccc(-c2cc(C(=O)N3CCN(C)CC3)c3ccccc3n2)cc1,-136*
Nc1c(C(=O)Nc2ccccc2F)sc2nc(-c3cccnc3)ccc12,-88*
CCc1ccc(C(=O)COC(=O)c2n[nH]c3ccccc23)cc1,-129*
